Five compounds from PubChem BioAssay (Tox21) can be followed below.

Molecules are shown by their SMILES. “And” between values parts separate entries of the source, which are not always exact repeats. Equal values may be shown once. Records with an inconclusive call do not appear. A structure can be active in one record and inactive in another. The source made the active and inactive calls. Unless noted, the call rests on the fitted dose curve; in most records, active means well fitted curve in the direction sought with a large enough effect in the repeat runs; inconclusive means weak or mixed curves; inactive means no such curve, though single readings can be large; an effect the other way counts as inactive or inconclusive.

Experiment [1] can be described thus: Human pregnane X receptor (PXR) small molecule agonists, qHTS cell viability counter screen (AID 1346977). Further: nearly all actives have a fitted effect of over 50% in size. Further: potency means the concentration at half of the fitted maximal effect. An outline of the steps: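 PXR-Luc HepG2 cells (2,000/well, 5% charcoal-stripped FBS) preincubated 5 hr, then exposed to compounds 24 hr at 37 C. Viability read in the same wells by CellTiter-Fluor fluorescence, reagent added at 23 hr, 1 hr incubation.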
For orientation: In qHTS, concentration-response curves come from the screen itself.

Experiment [2] is described as follows: Caspase-3/7 induction in HepG2 cells by small molecules, qHTS assay (AID 1346978). Further: nearly all actives have a fitted effect of over 15% in size. An outline of the steps: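 Wild-type HepG2 cells (2,000/well) were settled 5 h at 37 C, 5% CO2, then exposed to compounds in DMSO for 17 h. Caspase-3/7 activity was read by luminescence 30 min after adding Caspase-Glo 3/7 reagent at room temperature.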
Experiment [3] in a line: Caspase-3/7 induction in CHO-K1 cells by small molecules, qHTS cell viability counter screen (AID 1346979). Further: nearly all actives have a fitted effect of over 35% in size. Further: potency means the concentration at half of the fitted maximal effect. A digest of the protocol:
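Wild-type CHO-K1 cells (1,500/well) treated with compound after 5 h plating; after 16 h at 37C, viability read as CellTiter-Fluor fluorescence following 1 h reagent incubation, in the same wells as the caspase read.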

A short description of experiment [4]: Caspase-3/7 induction in CHO-K1 cells by small molecules, qHTS assay (AID 1346980). Further: nearly all actives have a fitted effect of over 15% in size. A digest of the protocol:
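Wild-type cells were seeded at 1,500 per well and settled 5 hr at 37 C, 5% CO2, then exposed to DMSO-dissolved compounds for 17 hr. Caspase-Glo 3/7 reagent was added, and luminescence was read after 30min at room temperature.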

Experiment [5] is described as follows: Caspase-3/7 induction in HepG2 cells by small molecules, qHTS cell viability counter screen (AID 1346981). Further: nearly all actives have a fitted effect of over 30% in size. Further: potency means the concentration at half of the fitted maximal effect. A digest of the protocol: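 The parent HepG2 line is plated at 2,000 cells per well and rested 5 hr before compound pinning from DMSO stocks. Following a 16-hr treatment at 37 C, a fluorogenic live-cell substrate (CellTiter-Fluor) reports viability after 1 hr.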

Experiment [6] concerns the target Nuclear receptor subfamily 1 group I member 2 (Homo sapiens) (UniProt O75469). In words: Human pregnane X receptor (PXR) small molecule agonists, qHTS assay (AID 1346982). Further: nearly all actives have a fitted effect of over 35% in size. Further: potency means the concentration at half of the fitted maximal effect. A digest of the protocol: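 After plating in 5% charcoal-stripped FBS and a 5 hr rest, PXR-Luc HepG2 cells received compounds in DMSO. Following 24 hr at 37 C, ONE-Glo was added and light output read.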

Experiment [7] concerns the target Nuclear receptor subfamily 1 group I member 2 (Rattus norvegicus) (UniProt Q9R1A7). In words: Rat pregnane X receptor (rPXR) activation by small molecules, qHTS assay (AID 1346983). Further: nearly all actives have a fitted effect of over 20% in size. Conditions: rPXR luciferase reporter cells, One-Glo luminescence, 24 h; stronger effect = higher value. A digest of the protocol:
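Cell-based rPXR luciferase reporter assay, 2,000 cells per well, rested 5hr at 37 C before compound addition in DMSO, then 24 hr at 37 C. One-Glo reagent was added and luminescence read after 30 min at room temperature.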

Experiment [8] has as its target Nuclear receptor subfamily 1 group I member 2 (Homo sapiens) (UniProt O75469). In words: CYP3A4 induction through human pregnane X receptor (PXR) by small molecules, qHTS assay (AID 1346984). Further: nearly all actives have a fitted effect of over 40% in size. An outline of the steps: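 Human PXR activation is tracked via CYP3A4 promoter-luciferase in DPX-2 (HepG2) cells. Compounds treat cells for 24hr at 37C, and luminescence is read after One-Glo.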

The target is the same in experiment [9]. In words: Human pregnane X receptor (PXR) activation by small molecules, qHTS assay (AID 1346985). Further: nearly all actives have a fitted effect of over 40% in size. An outline of the steps: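 DPX-2 cells (HepG2 co-transfected with a PXR response element and a CYP3A4-promoter luciferase construct) were seeded at 2,000 per well, rested 5 hr at 37C, then exposed to DMSO-dissolved compounds for 24 hr. Activation was read as luciferase luminescence.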

Experiment [10] concerns the target Acetylcholinesterase (Homo sapiens) (UniProt P22303). In words: Acetylcholinesterase (AChE) small molecule antagonists: colormetric cell-based qHTS assay (AID 1347395; calls by dose curve; further: nearly all actives have a fitted effect of over 30% in size; further: potency means the concentration at half of the fitted maximal effect). An outline of the steps:
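SH-SY5Y cells attached overnight, exposed to compound 30 min at 37 C, then given DTNB/acetylthiocholine; after 90 min at 37 C, colorimetric thiocholine read gives cellular AChE activity.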

Experiment [11] shares this target. In words: Acetylcholinesterase (AChE) small molecule antagonists: enzyme-based qHTS assay (AID 1347397; calls by dose curve; further: nearly all actives have a fitted effect of over 55% in size; further: potency means the concentration at half of the fitted maximal effect). As to conditions: Potency: AChE enzyme activity inhibition. An outline of the steps:
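Compound or DMSO vehicle was pin-transferred onto recombinant human AChE (50 mU/mL as dispensed) and left 30 min at room temperature. Acetylthiocholine with DTNB then started the reaction, read colorimetrically 10 min later.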

The target is the same in experiment [12]. In words: Acetylcholinesterase (AChE) small molecule antagonists: fluorescence cell-based qHTS assay (AID 1347398; calls by dose curve; further: nearly all actives have a fitted effect of over 50% in size; further: potency means the concentration at half of the fitted maximal effect). Conditions: Potency: AChE activity. A digest of the protocol:
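Using neuroblastoma SH-SY5Y cells as the enzyme source, test chemicals are preincubated 30 min at 37 C; AChE-driven acetylthiocholine cleavage is then quantified by thiocholine-dependent Thiolite Green fluorescence after 40 min at room temperature.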

For experiment [13] the target is unchanged. In words: Acetylcholinesterase (AChE) small molecule antagonists: enzyme-based qHTS assay with human liver microsomes (AID 1347399; calls by dose curve; further: nearly all actives have a fitted effect of over 60% in size; further: potency means the concentration at half of the fitted maximal effect). As to conditions: Potency: qHTS inhibition. A digest of the protocol: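 Recombinant human AChE (50 mU/mL in the enzyme mix) and human liver microsomes (0.25 mg/mL final) were preincubated with compound and NADPH (0.25 mg/mL final) for 30 min at 37 C. Acetylthiocholine/DTNB was then added; thiocholine was read colorimetrically after 10 min at room temperature.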

For experiment [14], the target named is Cytochrome P450 2D6 (Homo sapiens) (UniProt P10635). In words: Cytochrome P450 Family 2 Subfamily D Member 6 (CYP2D6) small molecule antagonists: luciferase reporter qHTS assay (AID 1671196). Further: nearly all actives have a fitted effect of over 50% in size. Further: potency means the concentration at half of the fitted maximal effect. An outline of the steps: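 Quantitative HTS of Tox21 chemicals against CYP2D6 using a luminescent proluciferin substrate. After NADPH addition, 1 h room-temperature reaction; luminescence recorded 20 min post detection reagent.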
Chain of Cytochrome P450 2D6 (Homo sapiens) (P10635 whole entry, looked up): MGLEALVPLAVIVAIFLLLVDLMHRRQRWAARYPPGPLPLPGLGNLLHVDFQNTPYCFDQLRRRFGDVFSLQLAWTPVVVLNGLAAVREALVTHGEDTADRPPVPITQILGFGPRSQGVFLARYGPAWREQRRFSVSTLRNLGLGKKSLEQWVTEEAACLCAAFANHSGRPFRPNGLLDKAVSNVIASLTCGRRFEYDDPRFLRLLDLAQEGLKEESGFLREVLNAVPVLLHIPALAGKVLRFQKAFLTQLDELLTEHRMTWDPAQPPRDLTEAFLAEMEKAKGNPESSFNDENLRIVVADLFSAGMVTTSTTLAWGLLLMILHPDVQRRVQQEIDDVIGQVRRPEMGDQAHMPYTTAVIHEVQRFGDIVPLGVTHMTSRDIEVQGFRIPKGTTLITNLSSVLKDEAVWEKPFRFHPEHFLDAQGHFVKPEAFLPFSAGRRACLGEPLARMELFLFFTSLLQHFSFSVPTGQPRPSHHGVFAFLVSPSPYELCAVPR
Background: A reporter such as luciferase makes a cellular process visible.

Experiment [15] concerns the target Cytochrome P450 2C19 (Homo sapiens) (UniProt P33261). In words: Cytochrome P450 Family 2 Subfamily C Member 19 (CYP2C19) small molecule antagonists: luciferase reporter qHTS assay (AID 1671197). Further: nearly all actives have a fitted effect of over 65% in size. Further: potency means the concentration at half of the fitted maximal effect. A digest of the protocol:
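P450-Glo CYP2C19 system: enzyme-substrate mix with compound 10 min at room temperature, then NADPH regeneration solution, 1 h at 37C. Proluciferin-to-luciferin conversion detected by luminescence after 20 min with detection reagent; ketoconazole as positive control.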

In experiment [16] the target is Cytochrome P450 2C9 (Homo sapiens) (UniProt P11712). In words: Cytochrome P450 Family 2 Subfamily C Member 9 (CYP2C9) small molecule antagonists: luciferase reporter qHTS assay (AID 1671198). Further: nearly all actives have a fitted effect of over 50% in size. Further: potency means the concentration at half of the fitted maximal effect. A digest of the protocol: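 CYP2C9 activity was measured with a P450-Glo proluciferin substrate. Enzyme–substrate mix was held with compound for 10 min at room temperature, then NADPH regeneration solution was added for 1 h at 37C. Luciferin product was read as luminescence.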
Chain of Cytochrome P450 2C9 (Homo sapiens) (P11712 whole entry, looked up): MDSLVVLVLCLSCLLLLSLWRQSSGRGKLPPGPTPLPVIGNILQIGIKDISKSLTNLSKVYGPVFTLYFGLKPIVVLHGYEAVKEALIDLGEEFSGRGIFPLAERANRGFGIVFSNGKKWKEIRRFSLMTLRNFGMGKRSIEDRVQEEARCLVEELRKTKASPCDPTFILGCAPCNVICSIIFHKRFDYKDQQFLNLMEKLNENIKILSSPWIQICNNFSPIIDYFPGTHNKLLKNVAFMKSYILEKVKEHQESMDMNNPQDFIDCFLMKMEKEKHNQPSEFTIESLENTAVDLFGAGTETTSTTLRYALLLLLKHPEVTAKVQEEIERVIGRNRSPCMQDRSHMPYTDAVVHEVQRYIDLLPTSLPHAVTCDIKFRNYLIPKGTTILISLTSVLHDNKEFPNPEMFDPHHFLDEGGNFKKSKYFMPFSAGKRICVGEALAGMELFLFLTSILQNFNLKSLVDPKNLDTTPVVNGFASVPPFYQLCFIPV

In experiment [17] the target is Cytochrome P450 1A2 (Homo sapiens) (UniProt P05177). In words: Cytochrome P450 Family 1 Subfamily A Member 2 (CYP1A2) small molecule antagonists: luciferase reporter qHTS assay (AID 1671199). Further: nearly all actives have a fitted effect of over 50% in size. Further: potency means the concentration at half of the fitted maximal effect. An outline of the steps:
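Quantitative high-throughput format using the P450-Glo CYP1A2 system. Reaction initiated by NADPH regeneration solution, 1 h at room temperature, then stopped with detection reagent; luminescence measured 20 min later.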

Experiment [18] has as its target Voltage-gated inwardly rectifying potassium channel KCNH2 (Homo sapiens) (UniProt Q12809). In words: Human Ether-a-go-go-Related Gene (hERG) channel small molecule antagonists: fluorescence cell-based qHTS assay (AID 1671200). An outline of the steps:
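hERG-U2OS cells plated overnight at 37 C, loaded with FluxOR II dye 1 h at RT in dark; after 10 min, thallium stimulus added. Fluorescence (480/540 nm) read kinetically for 2 min at 1 s intervals.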
Background: Block of hERG is tested as a sign of cardiac risk.

Experiment [19] deals with Cytochrome P450 3A4 (Homo sapiens) (UniProt P08684). In words: Cytochrome P450 Family 3 Subfamily A Member 4 (CYP3A4) small molecule antagonists: luciferase reporter qHTS assay (AID 1671201). Further: nearly all actives have a fitted effect of over 50% in size. Further: potency means the concentration at half of the fitted maximal effect. An outline of the steps: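 P450-Glo CYP3A4 luminescent assay: compounds preincubated 10 min at room temperature with enzyme and proluciferin substrate, NADPH regeneration added, 1 h room-temperature reaction, stopped with luciferin detection reagent; luminescence read after 20 min. Ketoconazole positive control.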
Chain of Cytochrome P450 3A4 (Homo sapiens) (P08684 whole entry, looked up): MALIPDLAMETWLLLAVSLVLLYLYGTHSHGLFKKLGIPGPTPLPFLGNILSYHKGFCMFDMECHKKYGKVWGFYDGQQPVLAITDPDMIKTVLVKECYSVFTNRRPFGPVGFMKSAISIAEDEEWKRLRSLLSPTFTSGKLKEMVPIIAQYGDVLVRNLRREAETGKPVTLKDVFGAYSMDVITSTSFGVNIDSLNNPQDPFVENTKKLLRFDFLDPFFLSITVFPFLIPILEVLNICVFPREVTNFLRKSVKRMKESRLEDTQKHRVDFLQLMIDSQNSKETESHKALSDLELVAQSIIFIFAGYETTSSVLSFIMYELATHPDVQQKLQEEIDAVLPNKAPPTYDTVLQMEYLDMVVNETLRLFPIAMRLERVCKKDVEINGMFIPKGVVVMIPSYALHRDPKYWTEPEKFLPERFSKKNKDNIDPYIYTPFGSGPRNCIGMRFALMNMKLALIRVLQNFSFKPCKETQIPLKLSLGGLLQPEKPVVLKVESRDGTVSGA
On the % scale 0 is the no-effect control and ±100 the full control effect.

Chain of Cytochrome P450 2C19 (Homo sapiens) (P33261 whole entry, looked up): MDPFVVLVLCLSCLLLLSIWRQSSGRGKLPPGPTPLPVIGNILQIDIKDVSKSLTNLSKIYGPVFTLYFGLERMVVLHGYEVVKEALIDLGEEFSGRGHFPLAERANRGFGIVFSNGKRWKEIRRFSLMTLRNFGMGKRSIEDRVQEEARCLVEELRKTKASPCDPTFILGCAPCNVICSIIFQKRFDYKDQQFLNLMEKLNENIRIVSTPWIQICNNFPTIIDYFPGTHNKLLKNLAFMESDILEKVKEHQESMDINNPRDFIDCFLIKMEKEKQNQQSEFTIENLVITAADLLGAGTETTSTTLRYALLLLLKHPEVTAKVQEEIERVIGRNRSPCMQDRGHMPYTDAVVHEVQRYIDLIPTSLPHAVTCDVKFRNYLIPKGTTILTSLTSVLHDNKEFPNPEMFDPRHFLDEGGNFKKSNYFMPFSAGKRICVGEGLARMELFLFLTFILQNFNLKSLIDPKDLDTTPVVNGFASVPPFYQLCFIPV
Chain of Nuclear receptor subfamily 1 group I member 2 (Rattus norvegicus) (Q9R1A7 whole entry, looked up): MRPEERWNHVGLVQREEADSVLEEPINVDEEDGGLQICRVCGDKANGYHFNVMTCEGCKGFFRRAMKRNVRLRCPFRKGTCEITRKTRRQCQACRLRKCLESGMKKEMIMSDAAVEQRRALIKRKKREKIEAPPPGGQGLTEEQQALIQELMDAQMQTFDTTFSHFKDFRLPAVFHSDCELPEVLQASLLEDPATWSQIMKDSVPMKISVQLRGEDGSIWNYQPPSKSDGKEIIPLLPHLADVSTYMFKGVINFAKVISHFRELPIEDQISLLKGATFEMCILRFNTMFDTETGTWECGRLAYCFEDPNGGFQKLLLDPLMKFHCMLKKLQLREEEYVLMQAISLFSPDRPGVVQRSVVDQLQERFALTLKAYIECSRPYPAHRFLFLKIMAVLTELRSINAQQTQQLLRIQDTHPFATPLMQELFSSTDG
Chain of Voltage-gated inwardly rectifying potassium channel KCNH2 (Homo sapiens) (Q12809 whole entry, looked up): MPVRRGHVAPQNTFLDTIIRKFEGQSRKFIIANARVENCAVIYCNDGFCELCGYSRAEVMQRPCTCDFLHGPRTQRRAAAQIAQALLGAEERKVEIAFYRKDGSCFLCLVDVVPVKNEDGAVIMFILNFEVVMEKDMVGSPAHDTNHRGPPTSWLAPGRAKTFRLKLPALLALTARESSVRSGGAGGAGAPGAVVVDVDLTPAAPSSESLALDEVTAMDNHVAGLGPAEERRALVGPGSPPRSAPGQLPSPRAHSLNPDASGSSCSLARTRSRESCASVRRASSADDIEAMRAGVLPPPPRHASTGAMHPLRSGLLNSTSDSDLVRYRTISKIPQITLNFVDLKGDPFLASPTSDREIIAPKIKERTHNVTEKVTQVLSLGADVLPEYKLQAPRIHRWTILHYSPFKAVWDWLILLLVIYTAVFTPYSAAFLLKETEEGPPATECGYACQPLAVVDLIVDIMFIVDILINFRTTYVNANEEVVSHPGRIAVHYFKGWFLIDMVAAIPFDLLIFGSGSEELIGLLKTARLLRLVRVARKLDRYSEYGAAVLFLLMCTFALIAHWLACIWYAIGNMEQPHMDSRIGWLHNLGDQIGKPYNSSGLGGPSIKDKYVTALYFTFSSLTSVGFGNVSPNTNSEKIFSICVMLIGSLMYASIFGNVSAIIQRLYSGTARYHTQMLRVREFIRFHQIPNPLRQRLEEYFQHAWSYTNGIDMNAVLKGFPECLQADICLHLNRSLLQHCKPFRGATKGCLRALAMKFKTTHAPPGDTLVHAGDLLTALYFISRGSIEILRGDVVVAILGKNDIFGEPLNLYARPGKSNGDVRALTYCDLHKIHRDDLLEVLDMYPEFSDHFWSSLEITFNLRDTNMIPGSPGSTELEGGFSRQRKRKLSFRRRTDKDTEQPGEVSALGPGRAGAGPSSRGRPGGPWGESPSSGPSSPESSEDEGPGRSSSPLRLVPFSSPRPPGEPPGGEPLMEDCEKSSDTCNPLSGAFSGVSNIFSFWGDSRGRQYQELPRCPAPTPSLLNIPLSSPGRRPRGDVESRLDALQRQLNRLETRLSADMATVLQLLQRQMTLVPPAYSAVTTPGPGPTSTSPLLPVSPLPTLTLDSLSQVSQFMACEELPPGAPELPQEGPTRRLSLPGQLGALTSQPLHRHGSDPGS
Chain of Nuclear receptor subfamily 1 group I member 2 (Homo sapiens) (O75469 whole entry, looked up): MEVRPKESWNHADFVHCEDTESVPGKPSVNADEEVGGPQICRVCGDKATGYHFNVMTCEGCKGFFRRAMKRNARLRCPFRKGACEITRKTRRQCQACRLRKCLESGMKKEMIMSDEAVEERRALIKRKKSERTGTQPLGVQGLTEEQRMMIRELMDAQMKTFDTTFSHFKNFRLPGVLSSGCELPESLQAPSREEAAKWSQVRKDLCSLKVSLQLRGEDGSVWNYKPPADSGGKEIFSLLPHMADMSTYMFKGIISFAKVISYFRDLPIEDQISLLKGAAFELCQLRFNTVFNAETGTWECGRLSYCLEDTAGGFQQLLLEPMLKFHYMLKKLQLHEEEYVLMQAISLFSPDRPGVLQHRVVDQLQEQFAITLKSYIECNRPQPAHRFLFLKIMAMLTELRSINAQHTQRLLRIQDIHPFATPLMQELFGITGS
Chain of Acetylcholinesterase (Homo sapiens) (P22303 whole entry, looked up): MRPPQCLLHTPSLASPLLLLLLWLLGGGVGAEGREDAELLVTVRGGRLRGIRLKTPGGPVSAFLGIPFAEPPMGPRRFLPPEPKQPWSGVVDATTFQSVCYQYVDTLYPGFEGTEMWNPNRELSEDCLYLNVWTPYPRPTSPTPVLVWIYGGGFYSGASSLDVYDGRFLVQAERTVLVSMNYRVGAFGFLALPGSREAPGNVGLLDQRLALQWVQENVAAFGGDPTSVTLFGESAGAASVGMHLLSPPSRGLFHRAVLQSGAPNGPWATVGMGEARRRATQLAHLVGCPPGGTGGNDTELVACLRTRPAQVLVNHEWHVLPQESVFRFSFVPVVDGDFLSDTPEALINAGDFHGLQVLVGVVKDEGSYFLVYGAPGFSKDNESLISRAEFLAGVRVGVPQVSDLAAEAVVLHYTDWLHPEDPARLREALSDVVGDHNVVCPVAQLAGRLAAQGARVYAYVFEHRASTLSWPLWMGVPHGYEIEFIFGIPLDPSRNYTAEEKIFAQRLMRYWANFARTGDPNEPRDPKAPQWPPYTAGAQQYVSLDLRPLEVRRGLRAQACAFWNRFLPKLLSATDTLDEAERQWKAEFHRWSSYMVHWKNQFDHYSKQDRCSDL

Consider `C[N+](C)(C)CC(=O)O`, for which the Potency result in experiment [1], in experiment [2], in [3], in experiment [4], in [5] and in experiment [6] was “inactive” throughout. Besides, the Potency result in experiment [8], in experiment [10], in experiment [11], in [12], in [13] and in experiment [14] was “inactive” each time. In addition, the Potency result in experiment [15], in [16], in [18] and in experiment [19] was “inactive” each time. In experiment [7], the max activation is -1.07% (inactive). In addition, the compound was classed as inactive in [9]. The Potency result in experiment [17] was “inactive and 17.4 µM (active)”.

`ClCC(Cl)CCl`: the Potency entry in experiment [1], in [2], in [3], in [4], in [5] and in [6] was “inactive” in each case. The Potency result in experiment [10], in [11], in [12], in experiment [13], in [15] and in [16] was “inactive” throughout. In addition, the Potency result in experiment [18] and in experiment [19] was “inactive” in each case. Moreover, the Potency in experiment [14] was 28.5 µM (active) and inactive; in experiment [17] it was 44.8 µM (active).

As for `CCOP(=S)(OCC)SCSC(C)(C)C`, the Potency entry in experiment [1], in [2], in [3], in experiment [4], in experiment [5] and in experiment [10] was “inactive” in each case. Besides, the Potency entry in [11], in [12], in [14] and in [18] was “inactive” throughout. Further, the Potency is 61.6 µM (active) and inactive in experiment [6]; 40.2 µM (active) and 56.4 µM (active) in experiment [13]; 9.01 µM (active) and 3.17 µM (active) in experiment [15]; 32 µM (active) and 14.2 µM (active) in experiment [16]; 39.9 µM (active) in [17]; 12.7 µM (active) and 7.1 µM (active) in experiment [19].

Regarding `COP(=O)(NC(C)=O)SC` (stereo not drawn), the Potency result in experiment [1], in experiment [2], in [4], in [5], in experiment [6] and in [10] was “inactive” throughout. Further, the Potency entry in [11], in experiment [12], in [13], in experiment [14], in experiment [16] and in experiment [18] was “inactive” in each case. Moreover, the Potency is 48.6 µM (active) and inactive in experiment [3]; 71.1 µM (active) and inactive in experiment [15].

`CC[n+]1c(-c2ccccc2)c2cc(N)ccc2c2ccc(N)cc21`: the Potency in experiment [1] was 27.2 µM (active); in [3], 60.8 µM (active) and 29.8 µM (active); in experiment [5], 38.4 µM (active) and 23.7 µM (active); in experiment [10], 31.6 µM (active) and 19.5 µM (active); in [11], 79.3 µM (active); in experiment [12], 31.6 µM (active) and 12.3 µM (active). The Potency in experiment [14] is 562 nM (active) and 2.19 µM (active); in [15], 7.07 µM (active) and 5.49 µM (active); in [16] it was 35.4 µM (active) and 30.9 µM (active); in experiment [17] it was 9.99 µM (active) and 10.2 µM (active). Further, the Potency result in experiment [2], in experiment [4], in experiment [6], in experiment [8], in [13] and in [18] was “inactive” in each case. Also, the max activation in [7] was -4.94% (inactive) and -4.01% (inactive). The compound was called inactive in experiment [9].
